# Screening data (PubChem)
# In the library only some 2.8% were active in any assay of this set; here they are far more common.
# Peg3 prom inh: reduces Peg3 promoter-driven luciferase expression in HeLa | HeLa PEG-Prom luciferase reporter, luminescence, overnight | actives 1.7% (n = 360,000) | inhibition, % at 20 µM;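 active = inhibition of at least 50% at 20 µM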
# Shn3 3UTR inh: inhibitors of Schnurri-3 3'UTR reporter in osteoblasts. Clone20 osteoblast Shn3 3'UTR firefly luciferase, 24 h. inhibition, % at 12.5 µM. actives 0.52% (n = 360,000);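 active = mean inhibition of at least 75% with every replicate also reaching 75%; inconclusive = mean inhibition at least 75% but some replicate below; inactive = mean inhibition below 75%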;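 note: 0% = median of neutral control wells and 100% = pilot-screen positive control compound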
# KKLEB tox: reduces viability of KKLEB cystic fibrosis airway cells; activity change (cytotoxicity), % at 5 µM; actives 0.36% (n = 360,000); KKLEB CF airway cells viability, ATPlite luminescence, overnight; hits give low values; cells stimulated with P. aeruginosa culture filtrate; AID 602141;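 active = corrected activity change at or below -50% at 5 µM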
# HIF-2a inh: inhibitors of HIF-2a; 786-0 RCC cells HIF-2a reporter, luciferase luminescence, overnight; inhibition, % at 18.8 µM; actives 0.72% (n = 360,000);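 active = inhibition of the luminescence signal of 40% or more relative to plate controls, in a single-dose primary screen at 18.75 µM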
# CF NFkB inh: inhibitors of cystic fibrosis induced NF-kB; inhibition, % at 5 µM; actives 0.86% (n = 360,000); KKLEB NF-kB-GFP reporter, PAF-induced, GFP fluorescence overnight; AID 588850;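 active = at least 50% inhibition at 5 µM, scaled per plate between neutral and stimulator controls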;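 note: PAF is a Pseudomonas aeruginosa culture filtrate used as stimulus; plate controls were PAF-stimulated DMSO wells for no effect and unstimulated DMSO wells for full effect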
# MITF TRPM1 inh: MITF TRPM1 promoter inhibition in SK-MEL-5 cells | SK-MEL-5 TRPM1 promoter luciferase, 24 h | inhibition, % at 12.5 µM | actives 0.83% (n = 330,000) | AID 488899;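 active = mean inhibition across replicates of 60% or more, whatever share of single replicates reaches that level; inconclusive = some that reach 60%, reason not given; inactive = mean inhibition across replicates below 60%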
# Mdm2-MdmX confirm: Mdm2/MdmX (human) interaction inhibition, confirmed; inhibition, % at 8 µM; SaOS-2 split-luciferase Mdm2/MdmX complementation, luminescence; shares compounds with HIF-2a inh; actives 99% (n = 740);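 active = mean inhibition of the luminescence signal across two replicates at or above 26 percent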
# Target sequence (O15151 whole entry, looked up): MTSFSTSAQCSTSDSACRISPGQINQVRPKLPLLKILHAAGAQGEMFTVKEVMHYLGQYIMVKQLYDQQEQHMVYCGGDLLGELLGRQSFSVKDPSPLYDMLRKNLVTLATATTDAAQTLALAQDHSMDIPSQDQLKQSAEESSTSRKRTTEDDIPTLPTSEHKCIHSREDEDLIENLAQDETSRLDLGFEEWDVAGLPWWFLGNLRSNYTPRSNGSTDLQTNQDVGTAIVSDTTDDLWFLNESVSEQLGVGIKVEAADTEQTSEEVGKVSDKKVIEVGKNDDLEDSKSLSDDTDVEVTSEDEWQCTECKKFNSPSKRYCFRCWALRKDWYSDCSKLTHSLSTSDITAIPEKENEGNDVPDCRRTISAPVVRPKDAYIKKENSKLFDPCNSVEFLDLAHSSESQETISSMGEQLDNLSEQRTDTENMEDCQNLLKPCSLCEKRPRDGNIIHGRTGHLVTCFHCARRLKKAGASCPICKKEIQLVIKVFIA
# Target sequence (Q00987 whole entry, looked up): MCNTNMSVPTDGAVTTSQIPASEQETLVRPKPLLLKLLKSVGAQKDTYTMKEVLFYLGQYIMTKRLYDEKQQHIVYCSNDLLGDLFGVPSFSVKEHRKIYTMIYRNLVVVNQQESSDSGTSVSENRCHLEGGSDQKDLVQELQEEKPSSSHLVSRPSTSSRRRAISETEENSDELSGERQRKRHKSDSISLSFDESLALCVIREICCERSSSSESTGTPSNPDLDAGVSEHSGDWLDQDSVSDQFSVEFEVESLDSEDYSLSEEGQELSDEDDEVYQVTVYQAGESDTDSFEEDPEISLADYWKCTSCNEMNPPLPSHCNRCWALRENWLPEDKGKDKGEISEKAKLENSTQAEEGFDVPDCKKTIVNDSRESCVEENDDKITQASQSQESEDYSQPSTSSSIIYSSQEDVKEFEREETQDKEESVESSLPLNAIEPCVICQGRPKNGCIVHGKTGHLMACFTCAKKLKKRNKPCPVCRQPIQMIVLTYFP
# HIF-2a inh conf: confirmation of HIF-2a inhibitors; shares compounds with HIF-2a inh; 786-0 RCC cells, HIF-2a luciferase reporter luminescence, overnight; inhibition, % at 18.8 µM; actives 56% (n = 1,800); AID 651580;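 active = mean inhibition across four replicates of at least 40 percent at the single tested concentration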
# HIF-1a counter: counter-screen for HIF-2a inhibitors: HIF-1a inhibition in MiaPaCa-2 cells; shares compounds with HIF-2a inh; MiaPaCa-2 HIF-1a luciferase reporter, desferoxamine, overnight; AID 651589; inhibition, % at 18.8 µM; actives 72% (n = 1,800);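 active = mean inhibition of the reporter signal across four replicates at the single tested dose of 50% or more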
# The depositor's hits bear a star; ? = inconclusive; . = no result shown.
SMILES,Peg3 prom inh,Shn3 3UTR inh,KKLEB tox,HIF-2a inh,CF NFkB inh,MITF TRPM1 inh,HIF-2a inh conf,HIF-1a counter,others
CCOc1ccc(CCNS(=O)(=O)c2c(C)nc3sccn3c2=O)cc1OCC,-2,-2,0,1,-3,.,.,.,
O=C(c1ccccc1)c1nn(-c2ccc(Cl)cc2)c(=O)cc1C(F)(F)F,79*,74,-15,46*,-4,24,-2,107*,Mdm2-MdmX confirm=103*
Cc1cc(C)nc(NS(=O)(=O)c2ccc(NC(=O)c3snnc3C)cc2)n1,-10,-16,-6,-2,-10,-3,.,.,
CC(C)(C)c1ccc(-c2noc(CCC(=O)NCC3CCCO3)n2)cc1 (stereo not given),-151,59,-11,80*,7,84*,95*,-80,
CC(C)C[C@H]1CNC(=S)N1CC1CCCN1C[C@H](Cc1ccc(O)cc1)N1C[C@H](Cc2ccccc2)N(CC2CCCCCC2)C1=S (stereo not given in full),-14,10,2,-6,10,13,.,.,
O=C(COC(=O)c1ccc[nH]c1=O)Nc1ccc(S(=O)(=O)N2CCCC2)cc1,18,-1,-17,59*,6,5,0,18,
CCN1CCN(c2ccc(S(=O)(=O)N3CCOCC3)cc2NC(=O)c2cccc([N+](=O)[O-])c2)CC1,2,-4,6,6,-19,4,.,.,
Cc1cc2c(cc1C)CSC(c1c(O)ccc3ccccc13)SC2,62*,64,-9,79*,41,-1,6,99*,
NNc1nc2c(-c3ccc(Cl)cc3)nnn2c2ccccc12,-251,-92,-2,-265,-35,-40,.,.,
O=C(CN(Cc1ccc(F)cc1)C(=O)CCC(=O)Nc1nccs1)NCc1ccc(F)cc1,4,-7,-9,4,-7,2,.,.,
COc1cc(CNC(C)c2ccccc2)cc(Br)c1OCc1ccccc1 (stereo not given),25,38,-6,22,4,3,.,.,
C[C@]12C=CC(=O)C=C1CCC1C3CC[C@](O)(C(=O)CO)[C@@]3(C)CC3OC312 (stereo not given in full),0,-3,6,24,13,2,.,.,
O=c1cc(-c2c(F)c(F)c(F)c(F)c2F)oc2ccccc12,84*,69,-6,62*,-7,33,33,80*,
Cn1nnnc1Sc1ncnc2scc(-c3ccccc3C(F)(F)F)c12,18,-10,-18,51*,22,43,46*,59*,
CCCCNC(=S)N/N=C/c1cccc(OCC)c1O,-46,-8,5,-52,-12,-32,.,.,
Cc1ccc(C(=O)c2ccccc2C(=O)OCC(=O)Nc2cccc([N+](=O)[O-])c2)cc1,-4,20,3,-14,9,-9,.,.,
NC(=O)c1ccc(NC(=O)C#Cc2ccccc2)cc1,58*,16,2,-10,22,7,.,.,Mdm2-MdmX confirm=101*
CCN(CC(=O)Nc1c(F)cccc1F)C(=O)c1n[nH]c2ccccc12,4,13,-3,13,15,-5,.,.,
N#C/C(=C\C=C\c1ccccc1[N+](=O)[O-])C(=O)NCc1ccccc1,105*,-18,-2,81*,-35,69*,61*,102*,
Cc1ccc(C)c(NC(=S)N2CCC(NC(=O)c3ccc(F)cc3)CC2)c1,12,21,2,14,5,2,.,.,
Cc1ccc(C(=O)OCC(=O)N2CCCC2)cc1,-114,-43,-9,-99,-10,-26,.,.,
CCN1CCCC1CNC(=O)C1CCN(Cc2nc(-c3cccc(Br)c3)oc2C)CC1 (stereo not given),91*,-12,-22,66*,20,59,19,104*,
O=C(O)c1cccc(NC(=S)NC(=O)c2ccc3ccccc3c2)c1,25,15,18,74*,-10,40,76*,-26,
O=C1c2ccccc2C(=O)c2c1oc(C(F)(F)F)c2C(=O)c1ccccc1,94*,91*,-82*,23,90*,103*,.,.,Mdm2-MdmX confirm=94*
Cc1cccc(-c2nc(CN3CCCC(C(=O)NC4CCCC4)C3)c(C)o2)c1 (stereo not given),11,19,-17,11,-5,0,.,.,
SMILES,Peg3 prom inh,Shn3 3UTR inh,KKLEB tox,HIF-2a inh,CF NFkB inh,MITF TRPM1 inh,HIF-2a inh conf,HIF-1a counter,others
COc1ccc(/C=C2\SC(=O)N(CCCC(=O)Nc3ccc(C(=O)O)cc3)C2=O)cc1,44,74,5,85*,10,.,97*,91*,
COc1ccccc1C(=O)NCCC(=O)N1CCN(c2cccc(C(F)(F)F)c2)CC1,18,8,-14,3,15,-12,.,.,
N#CCCN(C(=O)CCl)c1cccc(Cl)c1,54*,-15,-10,14,25,37,.,.,Mdm2-MdmX confirm=101*
Cc1ccc2c(c1)C1CC(C)(O2)N(c2cccc(C(=O)N3CCN(c4ccccn4)CC3)c2)C(=O)N1 (stereo not given),14,18,-8,22,-16,3,.,.,
O=CC1=C(c2ccccc2)Oc2ccccc2O1,98*,4,-5,46*,37,12,12,107*,
Cc1ccccc1C(=O)N1CCN(CCNC(=O)C(=O)Nc2ccc(Br)cc2)CC1,11,21,1,28,-11,9,.,.,
COc1ccc(C(=O)/C=C/C(=O)N(CC(=O)NC2CCCCC2)Cc2ccccc2OC)c(O)c1,104*,-3,-63*,81*,87*,103*,89*,105*,
CCCCc1nnc(SCC(=O)NC2CCCCC2)n1C,20,2,-5,3,-20,12,.,.,
O=C(Nc1ccc(F)cc1)Nc1cc(OCC(F)(F)F)cc(OCC(F)(F)F)c1,41,90*,-35,13,46,81*,.,.,Mdm2-MdmX confirm=93*
CCc1ccc(NC(=O)COc2ccc(/C=C(/C#N)c3nc4ccccc4[nH]3)cc2OC)cc1,57*,-14,-4,-1,2,-1,.,.,Mdm2-MdmX confirm=89*
CC(=O)c1ccc(NC(=O)c2cnn3ccccc23)cc1,25,80,15,75*,-25,.,86*,47,
CCOc1ccc(NC(=O)CN(C)C(=O)/C=C/c2ccc(S(=O)(=O)N3CCCCCC3)cc2)cc1OCC,21,3,-14,6,11,11,.,.,
C=C1C(=O)OC2C1CCC(C)=C1C(=O)C3OC3(C)C12 (stereo not given),107*,98*,-85*,92*,86*,105*,97*,101*,
CCSCCc1nnc(NC(=O)Nc2cccc(C(F)(F)F)c2)s1,11,43,-56*,9,70*,67*,.,.,Mdm2-MdmX confirm=98*
C=CCN(C(=O)c1oc2c(Cl)cc(C)cc2c1C)C1CCS(=O)(=O)C1 (stereo not given),-265,-76,-6,-244,-11,-106,.,.,
